Measurements reported in PubChem BioAssay AID2590 (National Center for Advancing Translational Sciences (NCATS), 2010).
Inconclusive results are not listed. Unmarked numbers belong to inactive results. The source made the active and inactive calls. The call rests on the fitted dose curve; in most records, active means well fitted curve in the direction sought with a large enough effect; inconclusive means small, poorly fitted or top-dose-only effect, or another doubt; inactive means no such curve, though single readings can be large or run the other way.

biological target: Lysosomal acid glucosylceramidase (Homo sapiens) (UniProt P04062); assay: qHTS Assay for Inhibitors and Activators of N370S glucocerebrosidase as a Potential Chaperone Treatment of Gaucher Disease: Primary Screen Confirmation; settings: N370S glucocerebrosidase enzyme activity, fluorogenic substrate; series mostly up to 54 µM; activity change, negative = inhibition: at the top concentration;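 on Potency: enzyme source is Gaucher patient spleen homogenate not purified recombinant protein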;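 on activity change, negative = inhibition: 0% = enzyme with DMSO and -100% = no enzyme basal signal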
Method in brief: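 Patient-spleen homogenate carrying N370S GC (27 ug) in pH 5.0 citrate buffer with 0.01% Tween-20, 1 mM 4-methylumbelliferyl-beta-glucoside, 40 min at 37C; fluorescence 365/440 nm after NaOH/glycine stop; AC50 from Hill fits.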
Potency means the concentration at half of the fitted maximal effect.

Sequence of Lysosomal acid glucosylceramidase (Homo sapiens) (P04062 whole entry N409S): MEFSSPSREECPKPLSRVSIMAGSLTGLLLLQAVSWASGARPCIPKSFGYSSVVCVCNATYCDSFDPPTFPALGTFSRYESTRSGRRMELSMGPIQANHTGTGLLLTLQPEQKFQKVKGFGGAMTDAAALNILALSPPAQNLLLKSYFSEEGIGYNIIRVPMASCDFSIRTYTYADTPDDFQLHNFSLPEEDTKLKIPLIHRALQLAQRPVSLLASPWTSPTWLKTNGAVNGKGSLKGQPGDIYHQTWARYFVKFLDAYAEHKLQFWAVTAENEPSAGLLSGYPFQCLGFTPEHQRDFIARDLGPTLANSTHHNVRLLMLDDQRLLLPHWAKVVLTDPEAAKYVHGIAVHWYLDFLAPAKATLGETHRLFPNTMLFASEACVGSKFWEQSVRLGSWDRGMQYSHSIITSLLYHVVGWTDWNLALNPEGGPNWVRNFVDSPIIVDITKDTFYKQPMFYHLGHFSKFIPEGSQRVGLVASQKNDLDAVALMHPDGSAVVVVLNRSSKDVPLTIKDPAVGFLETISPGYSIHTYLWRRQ

Structure (SMILES) | Potency | activity change, negative = inhibition
O=[N+]([O-])c1cccc(S(=O)(=O)N2CCN(c3nc(-c4cccs4)nc4ccccc34)CC2)c1 | 2.53 µM (active) | –
S=C(NCCCc1cnc[nH]1)NCCCN(Cc1ccc(Cl)cc1)c1ccc(Br)cc1 | 1.13 µM (active) | –
Clc1ccc(CN(CCCNc2ncnc(NCCCc3cnc[nH]3)n2)c2ccc(Br)cn2)cc1Cl | 5.66 µM (active) | –
Cc1cc(Cl)nc(NC(=O)Nc2cccc(Cl)c2)n1 | – | 20.8%
S=C(NCCCCN(Cc1ccc(Cl)cc1)c1ccc(Br)cn1)NCCCc1cnc[nH]1 | 0.635 µM (active) | –
CCOc1ccc(S(=O)(=O)N2CCN(c3nc(-c4ccccc4)nc4ccccc34)CC2)cc1 | 4.11 µM (active) | –
Cc1ccccc1S(=O)(=O)N1CCN(c2nc(-c3cccs3)nc3ccccc23)CC1 | 2.53 µM (active) | –
NCCCNc1ccc(Br)cn1 | – | -9.9%
Cc1ccc(S(=O)(=O)N(C)CCN(C)c2nc(-c3cccs3)nc3ccccc23)cc1 | 2.25 µM (active) | –
NCCCN(Cc1ccc(Cl)c(Cl)c1)c1ccccn1 | – | -26.1%
O=S(=O)(c1ccc(Br)cc1)N1CCN(c2nc(-c3cccs3)nc3ccccc23)CC1 | 1.3 µM (active) | –
O=S(=O)(c1ccsc1)N1CCN(c2nc(-c3cccs3)nc3ccccc23)CC1 | 1.03 µM (active) | –
O=S(=O)(c1cccc(C(F)(F)F)c1)N1CCN(c2nc(-c3cccs3)nc3ccccc23)CC1 | 6.35 µM (active) | –
S=C(NCCCc1cnc[nH]1)NCCCN(CCc1ccc(Cl)cc1)c1ccc(Br)cn1 | 1.79 µM (active) | –
Cc1ccc2nc(-c3ccc(SCC(=O)N4CCc5ccccc54)nc3)[nH]c2c1 | 10 µM (active) | –
